Screening data (PubChem BioAssay)
An excerpt weighted towards active compounds, which were near 3.3% of everything screened.
BoNT A protease – BoNT A light chain protease inhibition; hit rate 0.17% among 360,000; AID 588499; multiplex microsphere protease substrate cleavage, flow cytometry; inhibition, % at 10 µM; also: plate controls were buffer without enzyme for full effect and enzyme alone for no effect
PriA SSB inh – K. pneumoniae PriA-SSBct interaction inhibition; inhibition, % at 33 µM; AlphaScreen SSBct-PriA binding, biotinylated peptide; hit rate 0.6% among 430,000; in the data active = inhibition mostly above about 37%, no sharp cut-off; inactive = mostly below about 20%;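 also: plate controls were negative control peptide for no effect and reference peptide for full effect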
Autofluor counter – compound fluorescence in toxin protease inhibitor counterscreen; fluorescence intensity (test concentration not listed); AID 624483; compound autofluorescence counterscreen, microsphere flow cytometry; stronger effect = higher value; hit rate 3.1% among 360,000; in the data active = fluorescence intensity above about 16000; inconclusive = no clear call, values can overlap the other calls
MazF activator – activators of E. coli MazEF toxin-antitoxin RNase. activation, % at 20 µM. AID 504720. hit rate 0.32% among 350,000. FAM/BHQ RNA-DNA oligo cleavage fluorescence, 5 h. P0AE70; in the data active = activation above about 50%
Target sequence (P0AE70 whole entry, looked up): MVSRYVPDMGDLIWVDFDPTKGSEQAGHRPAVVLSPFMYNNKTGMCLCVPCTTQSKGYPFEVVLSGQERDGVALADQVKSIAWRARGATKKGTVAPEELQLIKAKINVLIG
Anthrax LF prot – anthrax lethal factor protease inhibition. P15917. inhibition, % at 10 µM. multiplex microsphere protease cleavage assay, LF. hit rate 0.12% among 360,000. AID 588501; also: plate controls were buffer without enzyme for full effect and enzyme alone for no effect
BoNT F protease – blocks Botulinum neurotoxin F light chain protease. inhibition, % at 10 µM. hit rate 0.22% among 360,000. Multiplex microsphere protease cleavage assay, flow cytometry; in the data active = inhibition above about 35%, passing the limit was not always enough; inconclusive = no clear call, values can overlap the other calls; also: plate controls were buffer without enzyme for full effect and enzyme alone for no effect
BoNTA LC inh 1 – blocks botulinum neurotoxin A light chain protease | multiplex microsphere protease assay, flow cytometry | shares compounds with BoNT F protease | inhibition, % at 10 µM | hit rate 3% among 720; in the data active = inhibition above about 32%
BoNT-F LC CP1 – inhibitors of Botulinum neurotoxin F light chain protease. multiplex microsphere protease cleavage assay, flow cytometry. inhibition, % at 10 µM. 720 tested, under 10 active. shares compounds with BoNT F protease; call rule not given here
LF protease CP1 – blocks anthrax lethal factor protease; shares compounds with BoNT F protease; 720 tested, under 10 active; AID 602142; inhibition, % at 10 µM; multiplex microsphere protease cleavage assay, LF; call rule not given here
Starred values were filed as active, the others as inactive. Rule as the data show it, unless noted: active = inhibition above about 30%; inconclusive = no clear call, values can overlap the other calls; inactive = below that.

What do the screens show for `O=C(c1ccccc1)C1C(=O)N(c2ccccc2)N=C1c1ccccc1` (centres undefined)?
PriA SSB inh: -3.0

How did CCOC(=O)C(O)(c1ccc(N(CC)S(=O)(=O)c2ccc(C)cc2)cc1)C(F)(F)F (centres undefined) do in these assays?
BoNT A protease: 7.8; PriA SSB inh: -35.9; Autofluor counter: 6229; MazF activator: 0.5; Anthrax LF prot: -1.4; BoNT F protease: 70.2*; BoNTA LC inh 1: 2.0; BoNT-F LC CP1: -2.7; LF protease CP1: -2.8

Results for COCCNC(=O)C(=O)NCCO ?
PriA SSB inh: -21.0

How did COCCCNC(=O)C[C@@H]1Nc2ccccc2NC1=O do in these assays?
PriA SSB inh: -15.0

What do the screens show for `CCC(=O)Nc1cc(-c2nn(C)c(=O)c3ccccc23)ccc1N1CCCCC1`?
BoNT A protease: 0.5; PriA SSB inh: -8.8; Autofluor counter: 3552; MazF activator: 2.3; Anthrax LF prot: -2.1; BoNT F protease: -4.7

Results for O=c1nc(/C=C/c2cccn2-c2ccc([N+](=O)[O-])cc2)cc(C(F)(F)F)[nH]1 ?
BoNT A protease: -0.1; PriA SSB inh: 1.2; Autofluor counter: 2104; MazF activator: -9.3; Anthrax LF prot: -2.5; BoNT F protease: 1.0

How did COc1ccc(CNC(=O)CN(C(=O)CCC(=O)Nc2ccccn2)c2cc(C)ccc2C)cc1 do in these assays?
BoNT A protease: -1.7; PriA SSB inh: -4.5; Autofluor counter: 3145; MazF activator: -0.1; Anthrax LF prot: 31.6*; BoNT F protease: -6.8; BoNTA LC inh 1: 0.7; BoNT-F LC CP1: -4.1; LF protease CP1: 4.8

How did COc1ccc(CNC(=O)CSc2nnc(NC(=O)C3CC3)s2)cc1 do in these assays?
BoNT A protease: -0.4; PriA SSB inh: 0.1; Autofluor counter: 3716; MazF activator: 7.6; Anthrax LF prot: -1.9; BoNT F protease: 34.9*; BoNTA LC inh 1: 0.1; BoNT-F LC CP1: 0.3; LF protease CP1: -0.3

Results for Cn1c(=O)[nH]c(=O)c2c1nc1n2CC(O)CN1c1ccccc1 (centres undefined) ?
BoNT A protease: 2.8; PriA SSB inh: 5.7; Autofluor counter: 3482; MazF activator: 14.3; Anthrax LF prot: -13.5; BoNT F protease: 36.4*; BoNTA LC inh 1: -0.4; BoNT-F LC CP1: -0.7; LF protease CP1: -2.3

Results for COC(=O)C1CCN(C(=O)CN(C)Cc2ccc(C(C)(C)C)cc2)CC1 ?
BoNT A protease: 0.5; PriA SSB inh: 3.2; Autofluor counter: 3751; MazF activator: 7.0; Anthrax LF prot: 3.1; BoNT F protease: 36.1*; BoNTA LC inh 1: 2.0; BoNT-F LC CP1: 1.8; LF protease CP1: 4.7

Results for CCCNC(=O)c1ccccc1NC(=O)c1ccccc1N(C)S(=O)(=O)c1ccc(C)cc1 ?
BoNT A protease: -1.4; PriA SSB inh: 2.8; Autofluor counter: 12100; MazF activator: 3.1; Anthrax LF prot: 1.4; BoNT F protease: 38.3*; BoNTA LC inh 1: -0.6; BoNT-F LC CP1: -0.7; LF protease CP1: -0.8

How did Cc1ccc(NC(=O)CCSc2ccc3ccccc3n2)cc1 do in these assays?
PriA SSB inh: -5.0

How did c1ccc(-c2cnn3c(-c4ccccc4)c(-c4ccccc4)nc3n2)cc1 do in these assays?
BoNT A protease: 37.0*; PriA SSB inh: -3.5; Autofluor counter: 5602; MazF activator: active; Anthrax LF prot: 20.8; BoNT F protease: 20.9; BoNTA LC inh 1: 26.1; BoNT-F LC CP1: 23.2; LF protease CP1: 10.9

What do the screens show for `Cc1ccc([N+](=O)[O-])cc1S(=O)(=O)N1CCCN(S(=O)(=O)c2cc([N+](=O)[O-])ccc2C)CC1`?
PriA SSB inh: -1.0

What do the screens show for `O=c1cc(C2CCCC2)ncn1CCNS(=O)(=O)C1CC1`?
PriA SSB inh: 3.0

What do the screens show for `COCCCNc1oc(-c2cccs2)nc1S(=O)(=O)c1ccc(C)cc1`?
BoNT A protease: 1.6; PriA SSB inh: -1.9; Autofluor counter: 4265; MazF activator: -6.5; Anthrax LF prot: 0.1; BoNT F protease: 39.0*; BoNTA LC inh 1: -1.5; BoNT-F LC CP1: -4.1; LF protease CP1: 0.2
